Drawing on PubChem BioAssay (EPA / NIEHS), this text covers outcome and AC50 for five compounds.

Assay [1] is described as follows: ATG_NFI_CIS: Attagene CIS-FACTORIAL HepG2 Assay for human Nuclear Factor I (NFI) (AID 2282989). As to conditions: HepG2 cis-regulatory reporter, NFI response element transcription; actives raise or lower the signal. The method, boiled down:
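Multiplexed cis-reporter system in human HepG2 cells reports native TF activity as reporter mRNA induction 24 h post-dose. Fragments labelled with 6-FAM, HpaI-digested and resolved by capillary electrophoresis; activity fitted both directions versus DMSO.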

For assay [2], the target named is Myc proto-oncogene protein (Homo sapiens) (UniProt P01106). The assay can be described thus: ATG_Myc_CIS: Attagene CIS-FACTORIAL HepG2 Assay for human Myelocytomatosis (Myc) Proto-Oncogene Transcription Factor (AID 2282990). As to conditions: HepG2, Attagene cis-reporter transcription factor activity; actives raise or lower the signal. The method, boiled down: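 After 24 h chemical treatment of HepG2 cells carrying multiplexed cis-regulated reporter constructs, reporter transcripts quantified by RT-PCR and capillary electrophoresis of fluorescent fragments. Gain or loss fitted against DMSO baseline.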

Assay [3] is described as follows: ATG_NF_kB_CIS: Attagene CIS-FACTORIAL HepG2 Assay for human Nuclear Factor Kappa B (NF-kB) (AID 2282991). Conditions: HepG2 Attagene cis-factorial NF-kB reporter mRNA; actives raise or lower the signal. The method, boiled down:
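HepG2 cells transfected with cis-promoter-driven reporter units, so endogenous transcription factor activity is measured. Reporter mRNA quantified 24 h after dosing by RT-PCR and capillary electrophoresis, with bidirectional fitting against DMSO.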

The nature of assay [4]: ATG_NRF2_ARE_CIS: Attagene CIS-FACTORIAL HepG2 Assay for human Nuclear Factor Erythroid 2 Related Factor 2 (NFR2) response to Antioxidant Response Elements (ARE) (AID 2282992).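 On AC50: reporter mRNA level measured by RT-PCR and capillary electrophoresis fluorescence.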 Conditions: HepG2 Attagene ARE/NRF2 reporter, transcription factor activity; actives raise or lower the signal. The method, boiled down: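 Cis-factorial assay: transfected HepG2 reporter library, 24 h dosing, mRNA readout via RT-PCR/CE; DMSO-referenced bidirectional analysis.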

Assay [5] in a line: ATG_Oct_MLP_CIS: Attagene CIS-FACTORIAL HepG2 Assay for human Octamer-Binding Transcription Factor (Oct) (AID 2282993). As to conditions: HepG2 Attagene cis-factorial Oct reporter, mRNA; actives raise or lower the signal. Put shortly:
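After 24 h compound exposure, transfected HepG2 cells were lysed for total RNA; reporter-specific cDNA was PCR-amplified, fluorescently labelled and sized by capillary electrophoresis. Bidirectional curve fitting used DMSO as baseline.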

The target in assay [6] is Cellular tumor antigen p53 (Homo sapiens) (UniProt P04637). The assay can be described thus: ATG_p53_CIS: Attagene CIS-FACTORIAL HepG2 Assay for human p53 Transcription Factor (AID 2282994). As to conditions: HepG2 p53 cis-element reporter, Attagene mRNA; actives raise or lower the signal. Put shortly:
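Using HepG2 hepatoma cells carrying cis-acting multiplexed reporters, mRNA induction is detected after a 24 h exposure. Gain- and loss-of-signal responses are fitted relative to DMSO-treated cells.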

The nature of assay [7]: BSK_3C_TissueFactor: BioMAP Diversity Plus: 3C Assay for Tissue Factor Biomarker Activity (AID 2282997). Conditions: BioMAP 3C HUVEC, tissue factor biomarker readout; actives raise or lower the signal. Put shortly:
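Primary human umbilical vein endothelial cells in the 3C system were exposed to test chemical for 24 h, then Tissue Factor measured by ELISA. Activity was fitted bidirectionally against DMSO as negative control and baseline.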

The nature of assay [8]: BSK_3C_uPAR: BioMAP Diversity Plus: 3C Assay for Urokinase-type plasminogen activator receptor (uPAR) Biomarker Activity (AID 2282998). Conditions: BioMAP 3C HUVEC, uPAR biomarker ELISA; actives raise or lower the signal. The method, boiled down: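 Values derive from bidirectional curve fitting relative to DMSO, which served as baseline of activity. uPAR was measured by ELISA in human umbilical vein endothelial primary cultures 24 h after compound addition.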
(In general: ELISA stands for enzyme-linked immunosorbent assay.)

Assay [9] can be described thus: BSK_3C_VCAM1: BioMAP Diversity Plus: 3C Assay for Vascular cell adhesion molecule 1 (VCAM1) Biomarker Activity (AID 2282999). As to conditions: BioMAP 3C HUVEC, VCAM1 ELISA, cytokine-stimulated; actives raise or lower the signal. Put shortly: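 Endothelial cells from human umbilical vein are treated with test chemical. At 24 h, VCAM-1 is measured by ELISA, and responses in either direction are fitted relative to DMSO.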

Assay [10] in a line: BSK_4H_Eotaxin3: BioMAP Diversity Plus: 4H Assay for Eotaxin 3 Biomarker Activity (AID 2283000).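 On outcome: CCL26 protein level quantified by ELISA in parallel with SRB cytotoxicity check.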 As to conditions: primary human endothelial cells (HUVEC); actives raise or lower the signal. The method, boiled down:
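HUVEC, 24 h post-dose, ELISA for Eotaxin-3/CCL26. Gain or loss of signal fitted bidirectionally vs DMSO baseline.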

In assay [11] the target is human Peroxisome Proliferator-activated Receptor delta (PPARd), PPARD (gene 5467) (UniProt Q03181). In words: ATG_PPARd_TRANS: Attagene TRANS-FACTORIAL HepG2 Assay for human Peroxisome Proliferator-activated Receptor delta (PPARd) (AID 2283002; active means hit-call score of the fitted dose curve at least 0.9, where 1 is the maximum). The method, boiled down:
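Read-out is induced reporter mRNA, quantified by RT-PCR with fluorescent labelling and capillary electrophoresis after 24 h dosing. Cells are HepG2 transiently carrying multiple GAL4-UAS reporter units driven by exogenous NR-GAL4 chimeras; DMSO serves as baseline.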

Read-out in assay [12]: Intercellular Adhesion Molecule 1 (ICAM1), ICAM1 (gene 3383)
The assay can be described thus: BSK_3C_ICAM1: BioMAP Diversity Plus: 3C Assay for Intercellular Adhesion Molecule 1 (ICAM1) Biomarker Activity (AID 2283003). As to conditions: primary human endothelial cells (HUVEC); actives raise or lower the signal. Put shortly: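 Human vascular endothelial primary cells, 3C conditions, 24 h treatment. ICAM-1 by ELISA.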

Assay [13] addresses human Retinoic Acid Receptor beta (RARb), RARB (gene 5915) (UniProt P10826). The assay can be described thus: ATG_RARb_TRANS: Attagene TRANS-FACTORIAL HepG2 Assay for human Retinoic Acid Receptor beta (AID 2283004; active means hit-call score of the fitted dose curve at least 0.9, where 1 is the maximum). The method, boiled down:
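HepG2 cells transiently transfected with multiplexed GAL4-UAS reporter units expressing chimeric NR–Gal4 fusions; 24 h compound exposure. Reporter mRNA quantified by RT-PCR, 6-FAM labelling, HpaI digestion and capillary electrophoresis; gain-of-signal fitted against DMSO baseline.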

Assay [14] has as its target Retinoic acid receptor alpha (Homo sapiens) (UniProt P10276). In words: ATG_RARa_TRANS: Attagene TRANS-FACTORIAL HepG2 Assay for human Retinoic Acid Receptor alpha (RARa) (AID 2283005; active means hit-call score of the fitted dose curve at least 0.9, where 1 is the maximum). The method, boiled down:
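Reporter transcripts, measured by RT-PCR with fluorescent labeling and capillary electrophoresis after 24 h dosing, reflect activity of an exogenous human RARa–GAL4 fusion in transiently transfected HepG2. Fitted for increase relative to DMSO.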

Assay [15] is described as follows: BSK_3C_Proliferation: Cell Proliferation Assessment in the BioMAP Diversity Plus: 3C Assay (AID 2283006).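 On AC50: potency may reflect either rise or fall in cell number versus DMSO.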 As to conditions: primary human endothelial cells (HUVEC). The method, boiled down: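 Proliferation of human vascular endothelial primary cells after 48 h dosing, quantified as SRB-stained protein at 560 nm relative to DMSO.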
Assay [16] has as its target Peroxisome proliferator-activated receptor gamma (Homo sapiens) (UniProt P37231). The assay can be described thus: ATG_PPARg_TRANS: Attagene TRANS-FACTORIAL HepG2 Assay for human Peroxisome Proliferator-activated Receptor-gamma (PPARg) (AID 2283007; active means hit-call score of the fitted dose curve at least 0.9, where 1 is the maximum). Put shortly: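 HepG2 cells are transiently transfected with GAL4-UAS reporter units driven by chimeric NR-Gal4 fusions and dosed for 24 h. Reporter mRNA is quantified by RT-PCR, 6-FAM labelling, HpaI digestion and capillary electrophoresis. Induction is scored against DMSO.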

Assay [17] has as its target Nuclear receptor subfamily 1 group I member 2 (Homo sapiens) (UniProt O75469). The assay can be described thus: ATG_PXR_TRANS: Attagene TRANS-FACTORIAL HepG2 Assay for human Pregnane X Receptor (PXR) (AID 2283008; active means hit-call score of the fitted dose curve at least 0.9, where 1 is the maximum). Put shortly:
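Fluorescence intensity of FAM-labelled, HpaI-digested reporter amplicons, separated by capillary electrophoresis, quantifies induction. HepG2 cells with PXR-Gal4 trans-reporter system were exposed 24 h; DMSO defines baseline.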

Assay [18] has as its target human Retinoic Acid Receptor gamma (RARg), RARG (gene 5916) (UniProt P13631). The assay can be described thus: ATG_RARg_TRANS: Attagene TRANS-FACTORIAL HepG2 Assay for human Retinoic Acid Receptor gamma (RARg) (AID 2283009; active means hit-call score of the fitted dose curve at least 0.9, where 1 is the maximum). Put shortly: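 HepG2, RARg-GAL4 TRANS system, 24 h exposure; reporter mRNA by RT-PCR + CE fluorescence; increase over DMSO.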
For assay [19], the target named is human Peroxisome Proliferator-activated Receptor alpha (PPARa), PPARA (gene 5465) (UniProt Q07869). The assay can be described thus: ATG_PPARa_TRANS: Attagene TRANS-FACTORIAL HepG2 Assay for human Peroxisome Proliferator-activated Receptor alpha (PPARa) (AID 2283001; active means hit-call score of the fitted dose curve at least 0.9, where 1 is the maximum;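 on AC50: potency for gain of reporter signal over DMSO so agonist or activator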). The method, boiled down: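 Reporter transcripts from GAL4-UAS units in transfected HepG2 were quantified 24 h after dosing. Detection used reverse transcription, PCR, fluorescent primer extension and capillary electrophoresis, with DMSO as baseline.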

Assay [20] addresses human RAR-related Orphan Receptor beta (RORb), RORB (gene 6096) (UniProt Q92753). In words: ATG_RORb_TRANS: Attagene TRANS-FACTORIAL HepG2 Assay for human RAR-related Orphan Receptor beta (RORb) (AID 2283010; active means hit-call score of the fitted dose curve at least 0.9, where 1 is the maximum). Put shortly: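 In this TRANS-format test, human HepG2 cells express chimeric NR-Gal4 fusion proteins driving GAL4-UAS reporters. After 24 h dosing, reporter transcripts are measured by fluorescent RT-PCR/capillary electrophoresis, with DMSO as negative control.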

The structures appear in SMILES notation. “And” between values parts separate entries of the source, which are not always exact repeats. Identical values can stand only once. Results filed as inconclusive are left out. A structure can be active in one record and inactive in another. The source made the active and inactive calls. How the source made its calls, unless noted: active means hit-call score of the fitted dose curve at least 0.9, where 1 is the maximum; inactive means score below 0.9.

Sequence of Retinoic acid receptor alpha (Homo sapiens) (P10276 whole entry, looked up, the tested form may be a part): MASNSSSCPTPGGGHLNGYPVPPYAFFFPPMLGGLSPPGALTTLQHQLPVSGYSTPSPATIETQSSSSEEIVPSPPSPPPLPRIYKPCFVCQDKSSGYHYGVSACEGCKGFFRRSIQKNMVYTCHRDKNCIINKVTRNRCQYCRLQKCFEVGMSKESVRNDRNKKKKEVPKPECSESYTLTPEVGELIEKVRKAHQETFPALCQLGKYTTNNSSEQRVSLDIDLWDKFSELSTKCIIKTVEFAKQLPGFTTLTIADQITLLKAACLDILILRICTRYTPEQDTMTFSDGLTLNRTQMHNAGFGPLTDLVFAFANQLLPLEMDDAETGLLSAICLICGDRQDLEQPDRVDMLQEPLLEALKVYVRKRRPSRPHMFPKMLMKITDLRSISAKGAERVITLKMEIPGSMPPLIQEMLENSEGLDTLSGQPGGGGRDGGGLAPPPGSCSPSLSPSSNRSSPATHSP
Sequence of Nuclear receptor subfamily 1 group I member 2 (Homo sapiens) (O75469 whole entry, looked up, the tested form may be a part): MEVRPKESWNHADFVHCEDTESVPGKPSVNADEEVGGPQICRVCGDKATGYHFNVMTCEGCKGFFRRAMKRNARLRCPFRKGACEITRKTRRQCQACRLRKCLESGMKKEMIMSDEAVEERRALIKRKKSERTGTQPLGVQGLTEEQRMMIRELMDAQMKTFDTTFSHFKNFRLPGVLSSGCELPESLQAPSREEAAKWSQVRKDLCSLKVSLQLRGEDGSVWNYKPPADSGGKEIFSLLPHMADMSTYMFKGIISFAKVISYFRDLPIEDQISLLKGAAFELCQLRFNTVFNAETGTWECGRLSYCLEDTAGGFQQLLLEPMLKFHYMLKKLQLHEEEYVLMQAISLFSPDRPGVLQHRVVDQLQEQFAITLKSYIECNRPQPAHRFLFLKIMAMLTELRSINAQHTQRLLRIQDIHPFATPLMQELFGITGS
Sequence of human Retinoic Acid Receptor beta (RARb), RARB (gene 5915) (P10826 whole entry, looked up, the tested form may be a part): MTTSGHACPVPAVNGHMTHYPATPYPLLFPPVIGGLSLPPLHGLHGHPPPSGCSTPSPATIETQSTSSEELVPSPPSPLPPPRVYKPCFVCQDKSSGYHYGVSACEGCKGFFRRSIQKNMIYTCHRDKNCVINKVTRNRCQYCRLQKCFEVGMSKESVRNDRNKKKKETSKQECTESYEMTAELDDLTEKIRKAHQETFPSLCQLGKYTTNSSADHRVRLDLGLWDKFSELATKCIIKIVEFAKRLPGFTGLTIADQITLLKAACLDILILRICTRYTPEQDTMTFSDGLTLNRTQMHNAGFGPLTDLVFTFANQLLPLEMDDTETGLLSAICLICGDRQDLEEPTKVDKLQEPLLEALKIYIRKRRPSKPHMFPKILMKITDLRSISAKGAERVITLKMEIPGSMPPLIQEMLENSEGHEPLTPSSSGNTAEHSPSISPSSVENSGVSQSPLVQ
Sequence of human Retinoic Acid Receptor gamma (RARg), RARG (gene 5916) (P13631 whole entry, looked up, the tested form may be a part): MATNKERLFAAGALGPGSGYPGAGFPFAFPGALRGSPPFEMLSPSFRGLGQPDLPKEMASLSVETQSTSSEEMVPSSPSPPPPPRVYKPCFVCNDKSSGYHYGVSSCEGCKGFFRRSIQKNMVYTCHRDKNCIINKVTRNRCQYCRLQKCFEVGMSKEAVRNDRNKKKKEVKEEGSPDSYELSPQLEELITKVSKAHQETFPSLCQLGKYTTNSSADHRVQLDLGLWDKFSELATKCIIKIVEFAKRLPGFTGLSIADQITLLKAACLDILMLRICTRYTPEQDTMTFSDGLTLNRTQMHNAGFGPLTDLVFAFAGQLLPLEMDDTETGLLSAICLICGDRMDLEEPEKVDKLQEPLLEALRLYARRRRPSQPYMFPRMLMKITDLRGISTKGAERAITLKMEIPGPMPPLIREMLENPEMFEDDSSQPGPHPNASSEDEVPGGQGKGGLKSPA
Sequence of Peroxisome proliferator-activated receptor gamma (Homo sapiens) (P37231 whole entry, looked up, the tested form may be a part): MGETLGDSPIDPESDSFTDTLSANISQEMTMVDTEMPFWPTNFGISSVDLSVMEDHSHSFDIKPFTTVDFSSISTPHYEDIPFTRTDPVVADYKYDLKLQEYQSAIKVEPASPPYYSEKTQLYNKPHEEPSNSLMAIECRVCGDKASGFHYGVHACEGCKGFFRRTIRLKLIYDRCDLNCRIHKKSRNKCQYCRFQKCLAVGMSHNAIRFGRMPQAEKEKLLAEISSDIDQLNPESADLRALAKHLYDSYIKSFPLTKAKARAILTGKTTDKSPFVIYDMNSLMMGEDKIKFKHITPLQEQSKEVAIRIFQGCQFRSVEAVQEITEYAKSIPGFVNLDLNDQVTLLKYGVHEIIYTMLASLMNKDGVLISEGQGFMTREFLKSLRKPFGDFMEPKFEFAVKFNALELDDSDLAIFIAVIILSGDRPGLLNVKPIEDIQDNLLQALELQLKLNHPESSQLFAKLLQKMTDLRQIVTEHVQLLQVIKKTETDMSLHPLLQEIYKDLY
Sequence of human Peroxisome Proliferator-activated Receptor delta (PPARd), PPARD (gene 5467) (Q03181 whole entry, looked up, the tested form may be a part): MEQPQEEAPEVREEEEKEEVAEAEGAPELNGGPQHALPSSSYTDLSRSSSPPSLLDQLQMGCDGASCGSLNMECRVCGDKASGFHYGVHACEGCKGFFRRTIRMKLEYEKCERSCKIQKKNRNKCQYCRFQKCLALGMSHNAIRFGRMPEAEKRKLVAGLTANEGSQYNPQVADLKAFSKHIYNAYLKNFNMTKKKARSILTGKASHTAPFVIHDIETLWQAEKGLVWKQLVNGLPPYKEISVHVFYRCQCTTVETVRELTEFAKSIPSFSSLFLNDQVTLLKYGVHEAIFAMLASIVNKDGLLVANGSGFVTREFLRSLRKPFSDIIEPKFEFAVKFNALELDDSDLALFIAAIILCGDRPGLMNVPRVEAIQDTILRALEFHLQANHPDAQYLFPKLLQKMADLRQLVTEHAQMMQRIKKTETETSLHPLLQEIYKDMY
Sequence of Myc proto-oncogene protein (Homo sapiens) (P01106 whole entry, looked up, the tested form may be a part): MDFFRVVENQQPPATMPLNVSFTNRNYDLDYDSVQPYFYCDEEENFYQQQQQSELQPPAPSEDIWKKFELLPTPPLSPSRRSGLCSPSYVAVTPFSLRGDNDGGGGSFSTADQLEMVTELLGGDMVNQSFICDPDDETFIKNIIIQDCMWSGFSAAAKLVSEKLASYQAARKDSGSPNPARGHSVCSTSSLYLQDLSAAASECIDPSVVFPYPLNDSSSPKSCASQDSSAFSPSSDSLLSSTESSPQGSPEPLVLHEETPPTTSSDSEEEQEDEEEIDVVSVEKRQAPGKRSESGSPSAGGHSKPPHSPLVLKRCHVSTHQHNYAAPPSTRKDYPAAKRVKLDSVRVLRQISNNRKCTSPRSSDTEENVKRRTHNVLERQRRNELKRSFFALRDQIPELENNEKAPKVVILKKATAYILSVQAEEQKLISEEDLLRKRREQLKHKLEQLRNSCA
Sequence of human Peroxisome Proliferator-activated Receptor alpha (PPARa), PPARA (gene 5465) (Q07869 whole entry, looked up, the tested form may be a part): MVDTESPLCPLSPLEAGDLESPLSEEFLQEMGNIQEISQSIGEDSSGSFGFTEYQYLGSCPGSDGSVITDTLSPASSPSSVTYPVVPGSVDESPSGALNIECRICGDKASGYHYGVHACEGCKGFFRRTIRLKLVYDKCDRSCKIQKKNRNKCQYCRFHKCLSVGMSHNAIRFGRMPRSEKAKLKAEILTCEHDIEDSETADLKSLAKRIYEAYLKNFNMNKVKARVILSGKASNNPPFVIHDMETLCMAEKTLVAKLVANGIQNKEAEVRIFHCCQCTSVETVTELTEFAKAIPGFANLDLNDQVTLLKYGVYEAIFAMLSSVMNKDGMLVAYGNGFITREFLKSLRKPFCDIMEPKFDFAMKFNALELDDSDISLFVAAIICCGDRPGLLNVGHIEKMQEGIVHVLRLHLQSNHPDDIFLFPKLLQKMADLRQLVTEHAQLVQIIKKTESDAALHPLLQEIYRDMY
Sequence of Cellular tumor antigen p53 (Homo sapiens) (P04637 whole entry, looked up): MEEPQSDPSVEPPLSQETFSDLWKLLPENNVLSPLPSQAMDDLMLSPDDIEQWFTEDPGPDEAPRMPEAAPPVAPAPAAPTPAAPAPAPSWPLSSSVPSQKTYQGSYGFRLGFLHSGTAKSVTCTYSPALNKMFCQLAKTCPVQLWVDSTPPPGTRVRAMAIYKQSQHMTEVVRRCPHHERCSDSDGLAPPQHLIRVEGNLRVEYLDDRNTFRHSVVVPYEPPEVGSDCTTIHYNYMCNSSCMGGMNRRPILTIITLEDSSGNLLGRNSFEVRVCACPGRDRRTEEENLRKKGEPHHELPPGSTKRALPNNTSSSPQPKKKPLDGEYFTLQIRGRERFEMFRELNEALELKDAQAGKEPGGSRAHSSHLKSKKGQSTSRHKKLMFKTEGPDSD
Sequence of human RAR-related Orphan Receptor beta (RORb), RORB (gene 6096) (Q92753 whole entry, looked up, the tested form may be a part): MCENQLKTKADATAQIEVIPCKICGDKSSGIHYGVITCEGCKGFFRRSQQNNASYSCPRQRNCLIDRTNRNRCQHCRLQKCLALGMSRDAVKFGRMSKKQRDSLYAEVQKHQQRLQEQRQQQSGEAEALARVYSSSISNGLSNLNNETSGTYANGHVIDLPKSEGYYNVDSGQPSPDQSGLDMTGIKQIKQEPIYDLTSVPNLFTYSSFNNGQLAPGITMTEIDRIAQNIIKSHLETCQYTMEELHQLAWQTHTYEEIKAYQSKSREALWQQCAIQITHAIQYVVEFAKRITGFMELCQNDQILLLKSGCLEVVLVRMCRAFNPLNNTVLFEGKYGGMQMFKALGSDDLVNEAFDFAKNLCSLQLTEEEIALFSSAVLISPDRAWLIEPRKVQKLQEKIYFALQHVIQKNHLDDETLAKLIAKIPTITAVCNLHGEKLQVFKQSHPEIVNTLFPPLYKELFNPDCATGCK

Usually AC50 stands for the concentration giving half of the maximal activity seen. Regarding `CCC(=O)O[C@H]1CC[C@H]2[C@@H]3CCC4=CC(=O)CC[C@]4(C)[C@H]3CC[C@]12C`, the outcome in assay [1], in [2], in [3], in assay [5], in assay [6] and in assay [11] was inactive. Moreover, the compound was called inactive in assay [13], in [14], in assay [16], in assay [17] and in [18]. For the same compound, the AC50 is 165 µM (active) and 163 µM (active) in assay [2]; 158 µM (active) [middle of 4 runs] in assay [4]; 186 µM (active) and 73.4 µM (active) and 100 µM (active) in assay [5]; 100 µM (active) in [6]; 31.4 µM (active) in assay [7]; 24.9 µM (active) in assay [8]. Moreover, the AC50 in [9] was 35.6 µM (active); in assay [10], 36 µM (active); in assay [12] it was 35.8 µM (active); in assay [15], 23 µM (active); in [17], 27.8 µM (active).
Regarding `Cc1ccccc1O`, the result in assay [1], in [2], in assay [3], in [4], in [5] and in [6] was inactive. For the same compound, the result in assay [7], in assay [8], in [9], in assay [10], in assay [19] and in assay [12] was inactive. Further, the compound was called inactive in assay [14], in assay [15], in [17] and in assay [18].
As to `c1cc2ccc3cccc4ccc(c1)c2c34`, the compound was classed as inactive in [1], in assay [2], in assay [3], in assay [4], in assay [5] and in assay [6]. Further, the outcome in [8], in [9], in assay [10], in assay [11], in [12] and in assay [13] was inactive. The result in assay [14], in assay [15], in assay [16], in assay [17] and in assay [18] was inactive. Besides, in assay [7], the AC50 is 5.47 µM (active).
Take `O=S(=O)(O)C(F)(F)C(F)(F)C(F)(F)C(F)(F)F`: the compound was called inactive in [1], in assay [2], in assay [3], in assay [4], in assay [5] and in [6]. Further, the outcome in assay [7], in [8], in assay [9], in [10], in assay [19] and in assay [11] was inactive. Also, the result in assay [12], in assay [15], in [16], in assay [17] and in assay [18] was inactive.
Consider `ClC(Cl)=C(c1ccc(Cl)cc1)c1ccc(Cl)cc1`, for which the AC50 in assay [1] is 100 µM (active) and 114 µM (active) and 152 µM (active); in [2] it was 169 µM (active) and 129 µM (active); in assay [4], 50.7 µM (active) [middle of 4 runs]; in assay [5] it was 145 µM (active) and 152 µM (active) and 154 µM (active); in [7] it was 29.4 µM (active); in assay [8] it was 33.4 µM (active). Also, the AC50 in [9] is 31.3 µM (active); in [10], 31.2 µM (active); in assay [19], 26.2 µM (active); in assay [12] it was 34 µM (active); in [17], 6.11 µM (active) [middle of 4 runs]. Besides, the compound was called inactive in assay [2], in assay [3], in [5], in assay [6], in assay [19] and in [11]. The compound was called inactive in [16] and in assay [20].
